From PubChem BioAssay AID651658 (Broad Institute, 2012) come the findings set out here.

Structures are written as SMILES. Values joined by “and” are separate entries in the source; they are usually repeats but may differ in a detail not shown here. Identical values can stand only once. In all, about 340,000 compounds went through this assay and about 5,100 (1.5%) were called active. The sample as a whole holds a higher share of actives than the screen did. A number with no mark means an inactive call.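 Rule for the calls: active = mean Tm shift, scaled 0 neutral to 100 positive control, at about 1.3% or above, every replicate too (limit read from the data); inconclusive = no clear call, values can overlap the other calls; inactive = the rest.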

For this experiment, the target named is Fibroblast growth factor 22 (Homo sapiens) (UniProt Q9HCT0). As to the kind of experiment: FGF22 ligand-induced thermal stabilization – biophysical, thermal shift, single point, FGF22 synaptogenesis inhibitor project, primary screen (AID 651658). The conditions noted are these: recombinant FGF22 thermal shift, SYPRO orange fluorescence; at 9.99 µM; stronger effect = higher value; percent of sucrose octasulfate shift, DMSO zero.
Fibroblast growth factor 22 (Homo sapiens), sequence (Q9HCT0 whole entry, looked up): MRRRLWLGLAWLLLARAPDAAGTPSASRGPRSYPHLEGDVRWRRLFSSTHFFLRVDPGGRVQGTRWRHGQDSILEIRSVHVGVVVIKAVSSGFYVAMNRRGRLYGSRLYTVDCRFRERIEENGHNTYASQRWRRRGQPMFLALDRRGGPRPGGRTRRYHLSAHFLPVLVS
`C[C@H]1CCCCO[C@@H](CN(C)Cc2ccccc2)[C@@H](C)CN([C@@H](C)CO)C(=O)c2cc(NC(=O)CCCN(C)C)ccc2O1`: the activity (Tm shift, normalised) was -0.026%.
Regarding `NC(=O)c1ccc(NC(=O)COC(=O)c2c3c(nc4ccccc24)/C(=C\c2ccc4c(c2)OCO4)CCC3)cc1`, the activity (Tm shift, normalised) was -0.321%.
Take `COC(=O)N/N=C/c1ccc(-c2ccc(Cl)c(Cl)c2)o1`: the activity (Tm shift, normalised) was -0.262%.
As for `COc1ccc(S(=O)(=O)Nc2ccc3c(c2)C(=O)N([C@H](C)CO)C[C@H](C)[C@@H](CN(C)Cc2ccccc2)OCCCC[C@@H](C)O3)cc1`, the activity (Tm shift, normalised) is -0.202%.
Turning to `CCCC(=O)Nc1ccc2c(c1)OC[C@H](C)N(Cc1ccc(F)cc1)C[C@H](C)[C@H](OC)CN(C)C2=O`, the activity (Tm shift, normalised) is -0.11%.
For `COc1ccc(NC(=O)Nc2cccc3c2O[C@H](CN(C)S(=O)(=O)c2cn(C)cn2)[C@H](C)CN([C@@H](C)CO)C3=O)cc1`, the activity (Tm shift, normalised) was -0.085%.
With `C/C(CC(=O)Nc1cccc(F)c1)=N\NC(=O)C(=O)NC1CCCCC1`, the activity (Tm shift, normalised) is 43.7% (active).
In the case of `COc1cc(OC)cc(-c2nc(=S)n3ccsc3n2)c1`, the activity (Tm shift, normalised) was 43.5% (active).
In the case of `C[C@@H]1CN([C@H](C)CO)C(=O)Cc2cc(NC(=O)NC3CCCCC3)ccc2O[C@H]1CN(C)S(C)(=O)=O`, the activity (Tm shift, normalised) is -0.091% and -0.115%.
On to `O=C(NCc1cccnc1)C(=O)Nc1nc(-c2ccccc2)cs1`, for which the activity (Tm shift, normalised) was 0.205%.
On to `C[C@@H]1CCCCO[C@@H](CN(C)Cc2ccc(C(=O)O)cc2)[C@H](C)CN([C@H](C)CO)C(=O)c2cc(NS(=O)(=O)c3cccs3)ccc2O1`, for which the activity (Tm shift, normalised) is -0.274%.
For `Cn1c(=O)cc(OCC(=O)N2CCN(c3ccccc3F)CC2)c2ccccc21`, the activity (Tm shift, normalised) is 44% (active).
The result for `Cc1nn(-c2ccccc2)c(C)c1NC(=O)COC(=O)c1cc(Cl)ccc1O` reads -0.058%; that for `C[C@@H]1CN([C@H](C)CO)C(=O)c2cc(NC(=O)Cn3cnnn3)ccc2O[C@@H]1CN(C)C(=O)Nc1ccc2c(c1)OCO2`, 0.191%.
As to `CN(Cc1ccccc1)S(=O)(=O)c1nnc(NC(=O)c2ccccc2F)s1`, the activity (Tm shift, normalised) was -0.151%.
As for `CCCNC(=O)Nc1ccc2c(c1)OC[C@@H](C)N(CCC)C[C@H](C)[C@@H](OC)CN(C)C2=O`, the activity (Tm shift, normalised) is 0.109%.
With `O=C(Nc1ccccc1F)N1[C@H](CO)[C@H]2c3ccccc3NC[C@H]21`, the activity (Tm shift, normalised) is 1.7% (active).
Turning to `CS(=O)(=O)N1[C@H](CO)[C@H](c2ccccc2)C12CN(C(=O)C1CC1)C2`, the activity (Tm shift, normalised) is -0.066%.
As for `COc1cccc(NC(=O)N2C[C@@H](O)COC[C@@H]3O[C@@H](CC(=O)NC4CCC4)CC[C@H]32)c1`, the activity (Tm shift, normalised) was -0.083%.
The result for `CCCNC(=O)Nc1ccc2c(c1)C(=O)N(C)C[C@H](OC)[C@@H](C)CN(C)[C@@H](C)CO2` reads -0.468%; that for `CC(CC(=O)O)CC(=O)NNC(=O)c1cccc(Br)c1` (stereo not given), -0.089%.
The result for `Cc1ccc(C2=Nc3c(ccc4ccccc34)C(c3ccncc3)=NN2)cc1` reads 44% (active); that for `O=C(N/C(=C\c1ccc(F)cc1)C(=O)N1CCCCCC1)c1ccccc1`, -0.445%; that for `COC(=O)Cc1c(-c2[nH]c3ccccc3c2CC(=O)OC)[nH]c2ccccc12`, -0.112%.
As for `COCC(=O)N1[C@@H](CO)[C@H](c2ccccc2)C12CN(C(=O)NC1CCCCC1)C2`, the activity (Tm shift, normalised) is 0.045%.
`COc1ccc(NC(=O)N(C)C[C@H]2Oc3cc(-c4ccncc4)ccc3S(=O)(=O)N([C@H](C)CO)C[C@H]2C)cc1`: the activity (Tm shift, normalised) was 0.949%.
In the case of `C[C@@H]1CN([C@H](C)CO)C(=O)c2cc(NC(=O)Nc3cccc4ccccc34)ccc2O[C@H]1CN(C)C(=O)Nc1ccccc1`, the activity (Tm shift, normalised) is -0.15%.
As to `CN(CCc1ccccc1)C(=O)c1cccc(NC(=O)Cc2ccc([N+](=O)[O-])cc2)c1`, the activity (Tm shift, normalised) is -0.076%.
For `C[C@@H]1CN([C@@H](C)CO)C(=O)Cc2cc(NC(=O)Cc3cn(C)c4ccccc34)ccc2O[C@H]1CN(C)Cc1ccc(C(=O)O)cc1`, the activity (Tm shift, normalised) is 0.077%.
As for `CN(C)CC(=O)N1[C@@H](CO)[C@H](c2ccccc2)C12CN(C(=O)c1cccc(F)c1)C2`, the activity (Tm shift, normalised) was 0.354%.
For the molecule `Cc1ccc(NC(=O)C(=O)NCc2ccc(/C=N/NC(=O)c3c(C)nc4cc(C)ccn34)o2)cc1`, the activity (Tm shift, normalised) is 2.68% (active).
Regarding `O=C1c2ccccc2S(=O)(=O)c2cc(N3CCN(c4ccccn4)CC3)ccc21`, the activity (Tm shift, normalised) was 0.041%.
Consider `C[C@H](CO)N1C[C@H](C)[C@H](CN(C)C)Oc2ncc(-c3ccncc3)cc2C1=O`, for which the activity (Tm shift, normalised) was -0.058%.
For `Cc1cc(C(=O)Nc2ccc3c(c2)C(=O)N(C)[C@H]2CC[C@H](CC(=O)NCC(F)(F)F)O[C@@H]2CO3)no1`, the activity (Tm shift, normalised) is -0.217%.
For `CCC(O)CNc1nc(-n2nc(C)cc2C)nc2sc3c(c12)CC(C)(C)OC3` (stereo not given), the activity (Tm shift, normalised) is -0.058%.
Turning to `O=C(/C=C/c1c(F)cccc1Cl)Nc1nn[nH]n1`, the activity (Tm shift, normalised) was 43.2% (active).
As for `CC(=O)Nc1ccc(/C=N/Nc2ccc(C(=O)c3c(C)cc4ccccn34)cc2[N+](=O)[O-])cc1`, the activity (Tm shift, normalised) was -0.063%.
As to `CCCC#Cc1cnc2c(c1)C(=O)N([C@H](C)CO)C[C@H](C)[C@H](CN(C)C(=O)c1cnccn1)O2`, the activity (Tm shift, normalised) is -0.197%.
As for `CCCN1C2CCCC1CC(NC(=O)c1cccc(OC)c1)C2` (stereo not given), the activity (Tm shift, normalised) is -0.224%.
`CCCSc1ccc([C@H]2N[C@@](Cc3ccccc3)(C(=O)OC)[C@H]3C(=O)N(C)C(=O)[C@@H]23)cc1`: the activity (Tm shift, normalised) is 0.041%.
On to `O=C(CCC1CCCCC1)Nc1cc(C(F)(F)F)ccc1N1CCOCC1`, for which the activity (Tm shift, normalised) is -0.247%.
For the molecule `COc1cc(C=O)c(Br)cc1OCC(=O)NCc1ccccc1`, the activity (Tm shift, normalised) was -0.006%.
As to `O=C(COc1ccc([N+](=O)[O-])cc1)Nc1cccc(C(=O)Nc2ccccc2C(=O)O)c1`, the activity (Tm shift, normalised) was 1.4% (active).
With `Cc1ccc(-c2ccc(/C=N/NC(=O)CN3CCOCC3)o2)cc1[N+](=O)[O-]`, the activity (Tm shift, normalised) is -0.102%.
Take `Cn1nc(C(F)(F)F)c(-c2ccc(F)cc2)c1NC(=O)CSCC(=O)O`: the activity (Tm shift, normalised) is -0.085%.
